Article PMC5836133, “The intracellular immune receptor Rx1 regulates the DNA-binding activity of a Golden2-like transcription factor”
In all, about 16,000 sequences were measured (“e-score”: median about -0.044, highest 2% from about 0.38 on). For the sample, the highest values were picked, then their nearest neighbours and some sequences at random.

Target: T1, GST-NbGlk1(82-244) (Nicotiana benthamiana)
T1 chain: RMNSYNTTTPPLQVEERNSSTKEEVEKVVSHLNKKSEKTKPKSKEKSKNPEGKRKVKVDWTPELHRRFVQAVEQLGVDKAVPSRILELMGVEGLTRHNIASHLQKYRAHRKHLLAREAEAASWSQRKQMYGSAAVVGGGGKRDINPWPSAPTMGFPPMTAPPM
Assay: protein-binding microarray; NbGlk1 is a Golden2-like transcription factor of Nicotiana benthamiana; high values mean tight binding
Settings: protein: recombinant; tags: GST (pTH6838); dsDNA, one strand shown

Sequence | binding signal
ATTCCCCG | 0.32 ± 0.0628 E-score
ATCTCCTA | 0.337 ± 0.0176 E-score
AATGGATA | 0.3 ± 0.0974 E-score
ACCAATAT | 0.204 ± 0.0315 E-score
AATTGCGT | 0.233 ± 0.0124 E-score
AATCCTCG | 0.345 ± 0.0473 E-score
ATAGATAT | 0.394 ± 0.0151 E-score
AAGATTGC | 0.443 ± 0.0277 E-score
AATCTATC | 0.366 ± 0.0334 E-score
AAGGAAAT | 0.3484 ± 0.000416 E-score
ATTGCTAC | 0.23 ± 0.0982 E-score
CAATCCTG | 0.3281 ± 0.00274 E-score
AGCGCGAT | 0.325 ± 0.0563 E-score
AAGATTCG | 0.41 ± 0.0145 E-score
CAAATCGG | 0.252 ± 0.00458 E-score
CAGAATTC | 0.234 ± 0.013 E-score
ATATCACC | 0.277 ± 0.0211 E-score
AAAGTAAT | 0.215 ± 0.0195 E-score
ATAGCGTA | 0.266 ± 0.0123 E-score
ATCGTGGA | 0.273 ± 0.0839 E-score
ATGATTCC | 0.306 ± 0.0505 E-score
AATATTAT | 0.211 ± 0.0854 E-score
AATCCCGA | 0.358 ± 0.0612 E-score
AATATATG | 0.252 ± 0.0059 E-score

Sequence | binding signal
ATTATCTA | 0.201 ± 0.0162 E-score
AAATCAAT | 0.31 ± 0.0292 E-score
AATCCTTG | 0.336 ± 0.0164 E-score
ATAGAAAT | 0.249 ± 0.0207 E-score
AATCTAAA | 0.403 ± 0.0351 E-score
ACAAAATC | 0.4578 ± 0.00327 E-score
AATCTATG | 0.38 ± 0.0331 E-score
ATGATCTC | 0.237 ± 0.0252 E-score
ACTCAGAT | 0.255 ± 0.0118 E-score
ATATACGA | 0.236 ± 0.0113 E-score
AGAGATCT | 0.411 ± 0.0152 E-score
ATCGCAAT | 0.397 ± 0.0277 E-score
ACGAAAAT | 0.272 ± 0.0271 E-score
ATCCCGAG | 0.211 ± 0.027 E-score
AATTTTGG | 0.25 ± 0.0182 E-score
ATTCTCAA | 0.329 ± 0.0151 E-score
AAGATCAT | 0.214 ± 0.0212 E-score
ATTATCCC | 0.261 ± 0.0646 E-score
AATCAGAA | 0.333 ± 0.0384 E-score
ATCTAGAG | 0.238 ± 0.0882 E-score
AAAGATCG | 0.278 ± 0.0495 E-score
AATCATCA | 0.212 ± 0.0286 E-score
AATCCGAC | 0.375 ± 0.0477 E-score
ATCCTAAT | 0.248 ± 0.0062 E-score

Sequence | binding signal
AATCCAAT | 0.408 ± 0.0114 E-score
ATTTCGAA | 0.316 ± 0.0613 E-score
ATTCGCGA | 0.318 ± 0.058 E-score
AGAGAAAT | 0.241 ± 0.00888 E-score
AGGAAATA | 0.239 ± 0.0792 E-score
AGATTACG | 0.484 ± 0.00516 E-score
CAATCATA | 0.255 ± 0.00353 E-score
AATCCACA | 0.419 ± 0.00571 E-score
ACTAAATC | 0.213 ± 0.00269 E-score
ATTTCCCA | 0.329 ± 0.00415 E-score
ATAAAGAT | 0.279 ± 0.0792 E-score
CAAATCGA | 0.28 ± 0.0483 E-score
ACTGAGAT | 0.247 ± 0.0201 E-score
AATCTGAG | 0.415 ± 0.0436 E-score
AGCAAATA | 0.221 ± 0.0663 E-score
AGATACGG | 0.372 ± 0.019 E-score
ATGGATTA | 0.326 ± 0.0123 E-score
ATTCCCAA | 0.344 ± 0.0159 E-score
AGAATCGA | 0.342 ± 0.0111 E-score
ATTCCCGA | 0.333 ± 0.0675 E-score
AATCGTGG | 0.286 ± 0.072 E-score
AGGGAATC | 0.477 ± 0.0128 E-score
CAGATCGG | 0.215 ± 0.0844 E-score
ATCCAGAA | 0.288 ± 0.0705 E-score

Sequence | binding signal
AGATCTAC | 0.347 ± 0.0432 E-score
ATATTCTC | 0.402 ± 0.0347 E-score
AAATCCTT | 0.392 ± 0.0185 E-score
AAATCGTT | 0.248 ± 0.085 E-score
AGATTTGC | 0.4695 ± 0.00449 E-score
AATCTTAT | 0.377 ± 0.038 E-score
ATTCGCCA | 0.278 ± 0.00941 E-score
ATTCTATA | 0.284 ± 0.0791 E-score
AGAAAAAT | 0.252 ± 0.0352 E-score
AGATCGTA | 0.283 ± 0.0295 E-score
AAATTCTG | 0.235 ± 0.065 E-score
ACATGTGA | 0.201 ± 0.017 E-score
ACCAGATC | 0.2 ± 0.124 E-score
AATCTTGA | 0.3773 ± 0.0026 E-score
AATCAGGT | 0.32 ± 0.0381 E-score
AGCAGAAT | 0.255 ± 0.0466 E-score
AATCCCAG | 0.342 ± 0.0163 E-score
AAATATCT | 0.407 ± 0.0254 E-score
AATCCTGG | 0.3628 ± 0.00311 E-score
ATTTTCTC | 0.316 ± 0.054 E-score
AAATTCTC | 0.283 ± 0.0053 E-score
AGAATATG | 0.253 ± 0.0505 E-score
CAATATCA | 0.299 ± 0.00874 E-score
CAGATATG | 0.393 ± 0.0499 E-score

Sequence | binding signal
ATAGAATC | 0.397 ± 0.032 E-score
ATACGAGA | 0.231 ± 0.0125 E-score
ATTCGAAA | 0.208 ± 0.0296 E-score
AAAAGATT | 0.388 ± 0.0102 E-score
AAATCCCG | 0.435 ± 0.00616 E-score
AATCTAAT | 0.412 ± 0.0116 E-score
ATCTAACC | 0.266 ± 0.0179 E-score
ATTCCACG | 0.222 ± 0.06 E-score
AGATTCGG | 0.413 ± 0.00846 E-score
AGATCCTC | 0.387 ± 0.0145 E-score
AAGATCTT | 0.399 ± 0.0153 E-score
CAATCCAG | 0.291 ± 0.00762 E-score
ATATTGCC | 0.249 ± 0.0822 E-score
ATGTAATC | 0.462 ± 0.0104 E-score
ATCTCTCA | 0.295 ± 0.0129 E-score
ACAGATCC | 0.234 ± 0.05 E-score
ATTACGTC | 0.277 ± 0.0973 E-score
AAGATTAC | 0.454 ± 0.0269 E-score
ACAAAATA | 0.293 ± 0.102 E-score
AATCGTCT | 0.277 ± 0.0759 E-score
AGATATCC | 0.47954 ± 0.00034 E-score
AATCGCAA | 0.359 ± 0.0518 E-score
ACACAATC | 0.39 ± 0.0203 E-score
AAATACGG | 0.207 ± 0.0643 E-score

Sequence | binding signal
ATCTGGTA | 0.238 ± 0.087 E-score
AAAAATCA | 0.336 ± 0.0224 E-score
ATTCTGCA | 0.266 ± 0.0788 E-score
ATATCAAA | 0.228 ± 0.00678 E-score
ATCCGGAG | 0.233 ± 0.0472 E-score
ACAATCCC | 0.2757 ± 0.00233 E-score
ATATTTCG | 0.347 ± 0.00521 E-score
AAAATCGG | 0.363 ± 0.0144 E-score
AGAATCAG | 0.39 ± 0.0152 E-score
CAGAATCC | 0.447 ± 0.0238 E-score
ACAAGATA | 0.322 ± 0.00757 E-score
AGATATTG | 0.375 ± 0.0495 E-score
AATCTGCT | 0.37 ± 0.0413 E-score
ATCGCGTC | 0.285 ± 0.0397 E-score
ATCCGGTA | 0.286 ± 0.0898 E-score
AGAATTTC | 0.267 ± 0.0165 E-score
ATCGCGAC | 0.287 ± 0.126 E-score
ATTTGCAC | 0.305 ± 0.0821 E-score
AATCTTAG | 0.393 ± 0.0231 E-score
ACAAATCC | 0.337 ± 0.0192 E-score
ATAGCGAT | 0.247 ± 0.0104 E-score
CACGATTA | 0.202 ± 0.0336 E-score
AATCAAGC | 0.22 ± 0.0411 E-score
AATCAGTA | 0.268 ± 0.0701 E-score

Sequence | binding signal
ATACTGTA | 0.274 ± 0.0926 E-score
AGAATCAA | 0.342 ± 0.0419 E-score
ATTACGCG | 0.332 ± 0.0406 E-score
AATCTTCA | 0.388 ± 0.01 E-score
AGATTTGG | 0.394 ± 0.0453 E-score
ATATCGGC | 0.354 ± 0.0162 E-score
ATATCCCG | 0.317 ± 0.0686 E-score
CAATCCGG | 0.328 ± 0.0049 E-score
AATGCGAT | 0.246 ± 0.145 E-score
AATCCCCC | 0.215 ± 0.101 E-score
ATAATCTG | 0.356 ± 0.0112 E-score
CAATCCAC | 0.328 ± 0.0614 E-score
AGGAAGAT | 0.276 ± 0.00329 E-score
AATCTAGA | 0.452 ± 0.018 E-score
AATAATAT | 0.259 ± 0.0722 E-score
ATTTTACG | 0.213 ± 0.082 E-score
ATTCCAAC | 0.2142 ± 0.000545 E-score
AAAATAAT | 0.205 ± 0.0493 E-score
ATCTCAAG | 0.256 ± 0.0583 E-score
AATGATTC | 0.22 ± 0.0193 E-score
AATCACGT | 0.304 ± 0.0574 E-score
AAAATCTT | 0.447 ± 0.0196 E-score
AACGTATC | 0.322 ± 0.0281 E-score
AGATCGCT | 0.346 ± 0.00634 E-score
